Screening results: PubChem, National Center for Advancing Translational Sciences (NCATS)
KDM5B inhibitor: inhibitors of human KDM5B histone demethylase | Q9UGL1 | KDM5B demethylase, FDH-coupled NADH fluorescence (FDH is formaldehyde dehydrogenase) | Potency, µM (top dose mostly 57.7 µM), most hits filed as inhibitors | 220,000 tested, 2.6% active; further: nearly all actives have a fitted effect of over 70% in size
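Compound dilutions met 200 nM (final) KDM5BΔAP for 10 min at room temperature before substrate addition. The substrate mix held 12.5 µM H3K4me3 with cofactors 25 µM α-ketoglutarate and 50 µM Fe²⁺. NADH signal gain over 30 min defined activity.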
IP6K1 inhibitor: inhibitors of human IP6K1 | Q92551 | IP6K1 kinase, ADP-Glo luminescence, 2 h; active compounds read low | activity change, % (series mostly up to about 58 µM) | 140,000 tested, 0.81% active; in the data active means activity change below about -25%
Target sequence (Q92551 whole entry, looked up): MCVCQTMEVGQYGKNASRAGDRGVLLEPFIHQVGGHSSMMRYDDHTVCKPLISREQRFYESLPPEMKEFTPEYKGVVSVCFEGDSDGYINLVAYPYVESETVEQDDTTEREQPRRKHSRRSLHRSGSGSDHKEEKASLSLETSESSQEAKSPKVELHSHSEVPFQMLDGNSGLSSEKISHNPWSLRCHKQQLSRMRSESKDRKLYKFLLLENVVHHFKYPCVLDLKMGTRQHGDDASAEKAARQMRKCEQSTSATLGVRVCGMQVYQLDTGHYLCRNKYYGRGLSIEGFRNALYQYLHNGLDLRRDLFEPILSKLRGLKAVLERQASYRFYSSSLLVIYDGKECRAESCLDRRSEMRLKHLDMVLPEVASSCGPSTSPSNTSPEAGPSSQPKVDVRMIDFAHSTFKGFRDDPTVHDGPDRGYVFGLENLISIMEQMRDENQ
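ADP-Glo luminescence measures ADP made by human IP6K1 during a 2 h RT reaction with ATP/IP6 (mix at 1.3 mM/130 uM); top library doses 57.5 and 19.1 uM final.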
SNCA viab count: reduces viability of HEK-293 SNCA reporter cells | Potency, µM (titrated, usually from 57.1 µM), most hits filed as cytotoxic | 150,000 tested, 0.12% active | HEK-293-SNCA-luc viability, GF-AFC fluorescence, 24 h; further: nearly all actives have a fitted effect of over 30% in size
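HEK-293-SNCA-luc cells (1500/well) plated 24 h, then exposed 24 h to a dilution series; GF-AFC added 30 min at 37C, fluorescence 405/540 nm; normalised to medium-only and DMSO wells, Hill fit.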
SNCA expr inh: inhibitors of alpha-synuclein (SNCA) gene expression; HEK-293 SNCA-luciferase knock-in, luminescence, 24 h; Potency, µM (titrated, usually from 57.2 µM), hits mostly inhibitors; 140,000 tested, 0.17% active; AID 1671194; further: nearly all actives have a fitted effect of over 45% in size
Numbers stand for hits. Compounds with a hit are over-represented: about 2.9% of the library has one in this group of screens. Unless noted, the call rests on the fitted dose curve; in most records, active means well fitted curve in the direction sought with a large enough effect; inconclusive means small, poorly fitted or top-dose-only effect, or another doubt; inactive means no such curve, though single readings can be large; an effect the other way counts as inactive or inconclusive.

How did COc1ccccc1OCC(C)N (centres undefined) do in these assays?
KDM5B inhibitor: inactive

Results for COCCNc1ncccc1-c1noc([C@@H]2CCCN2Cc2cccc(C#N)c2)n1 ?
KDM5B inhibitor: inconclusive; IP6K1 inhibitor: inactive; SNCA viab count: inactive; SNCA expr inh: inactive

How did O=C(O)c1cc2cn(C3CCCC3)cc2s1 do in these assays?
KDM5B inhibitor: 16µM; IP6K1 inhibitor: inactive; SNCA viab count: inactive; SNCA expr inh: inactive

What do the screens show for `Cc1noc(C)c1-c1cc2cc(CO)oc2c(N2CCS(=O)(=O)CC2)n1`?
KDM5B inhibitor: 35.5µM; IP6K1 inhibitor: inactive; SNCA viab count: inactive; SNCA expr inh: inactive

How did Cc1nc(-c2ccccc2)n(Cc2cc(=O)n3ccccc3n2)c(=O)c1CCO do in these assays?
KDM5B inhibitor: 22µM; IP6K1 inhibitor: inactive; SNCA viab count: inactive; SNCA expr inh: inactive

Results for CN(Cc1ccc(C(=O)NCC(F)(F)F)cc1)C(=O)/C=C/c1ccccc1 ?
KDM5B inhibitor: inactive

Results for Cc1ccc(-c2ccc3nnc(CNC(=O)c4ccc5c(c4)OCO5)n3n2)cc1 ?
KDM5B inhibitor: inactive; IP6K1 inhibitor: inactive; SNCA viab count: inactive; SNCA expr inh: inactive

Results for O=C(Cn1nc2c(cc1=O)CCCCC2)NC1CCCc2c1[nH]c1c(Cl)cccc21 (centres undefined) ?
KDM5B inhibitor: inactive; IP6K1 inhibitor: inactive; SNCA viab count: inactive; SNCA expr inh: inactive

What do the screens show for `O=C(COc1ccccc1)N1CCCN(C(=O)C2CC2)c2ccccc21`?
KDM5B inhibitor: inactive; IP6K1 inhibitor: inactive; SNCA viab count: inactive; SNCA expr inh: inactive

Results for O=C(C1CC(=O)N(C2CCCC2)C1)N1CCN(c2ccc(Cl)cn2)CC1 (centres undefined) ?
KDM5B inhibitor: 31.6µM; IP6K1 inhibitor: inactive; SNCA viab count: inactive; SNCA expr inh: inactive

How did O=C1c2ccccc2C(=O)c2c(Nc3ccc(CCO)cc3)ccc(O)c21 do in these assays?
KDM5B inhibitor: inactive

Results for Cc1ccccc1-c1nc2cnccn2c1NCCC(=O)N1CCC(C)CC1 ?
KDM5B inhibitor: 28µM; IP6K1 inhibitor: inactive; SNCA viab count: inactive; SNCA expr inh: inconclusive

How did COc1ccc(OC)c(C2=NOC(C(=O)O)C2)c1 (centres undefined) do in these assays?
KDM5B inhibitor: 28µM; IP6K1 inhibitor: inactive; SNCA viab count: inactive; SNCA expr inh: inactive

How did COc1ccc(C(=O)NC2CCN(c3cc(-c4cccs4)[nH]n3)C2)c(C)c1 (centres undefined) do in these assays?
KDM5B inhibitor: 14µM; IP6K1 inhibitor: inactive; SNCA viab count: inconclusive; SNCA expr inh: inactive

Results for Cn1nc(C(=O)N2CCN(c3cccc(Cl)c3)CC2)c2c1-c1ccccc1S(=O)(=O)C2 ?
KDM5B inhibitor: inconclusive; IP6K1 inhibitor: inactive; SNCA viab count: inactive; SNCA expr inh: inactive

What do the screens show for `CC(NC(=O)c1n[nH]c2ccccc12)C(=O)N1CCN(c2ccccn2)CC1` (centres undefined)?
KDM5B inhibitor: 22.4µM; IP6K1 inhibitor: inactive; SNCA viab count: inactive; SNCA expr inh: inactive

How did COCCN1Cc2ccc(NCC(C)C)nc2C(C)(C(=O)Nc2cccc(F)c2)C1 (centres undefined) do in these assays?
KDM5B inhibitor: 32µM; IP6K1 inhibitor: inactive; SNCA viab count: inactive; SNCA expr inh: inactive

What do the screens show for `CNc1ncccc1C(=O)N[C@H](c1cccs1)C1CC(O)C1` (some centres undefined)?
KDM5B inhibitor: 28.2µM; IP6K1 inhibitor: inactive; SNCA viab count: inactive; SNCA expr inh: inactive

How did CC1(CCCCc2ccccc2)COc2ccc(C(=O)NC3CC3)cc2N1 (centres undefined) do in these assays?
KDM5B inhibitor: 28µM; IP6K1 inhibitor: inactive; SNCA viab count: inactive; SNCA expr inh: inactive

Results for COc1ccc(Nc2ccc3c(n2)CN(Cc2ccc(C(F)(F)F)cc2)C(=O)CO3)cn1 ?
KDM5B inhibitor: 11µM; IP6K1 inhibitor: inactive; SNCA viab count: inactive; SNCA expr inh: inconclusive

Results for CCN(CC)C(=O)N1CCCCC1c1noc(COc2ccc(F)cc2)n1 (centres undefined) ?
KDM5B inhibitor: inactive; IP6K1 inhibitor: inactive; SNCA viab count: inactive; SNCA expr inh: inconclusive

What do the screens show for `Nc1ccc2nc(-c3ccc(O)cc3)sc2c1`?
KDM5B inhibitor: inactive; IP6K1 inhibitor: inactive; SNCA viab count: inactive; SNCA expr inh: 1.3µM

How did COCCN1CCC2(CCC1=O)CN(c1ccc(C#N)cn1)CCN2C (centres undefined) do in these assays?
KDM5B inhibitor: 28µM; IP6K1 inhibitor: inactive; SNCA viab count: inconclusive; SNCA expr inh: inconclusive
